High-throughput results deposited in PubChem BioAssay by National Center for Advancing Translational Sciences (NCATS).
Pf Dd2 inh: qHTS Primary assay for Inhibitors of Plasmodium falciparum Dd2 growth in vitro; P. falciparum Dd2 growth, SYBR Green, 72 h; Potency, µM (series often up to 28.9 µM), inactives show top-dose activity, negative = inhibition, usual class: inhibitors; actives 4.3% (n = 120,000); active means well fitted inhibition curve with a large enough effect;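 further: plate controls were DMSO vehicle for no effect and reference drug for full effect; nearly all actives have a fitted effect of over 65% in size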
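Infected erythrocytes (Dd2, 0.3% parasitemia, 2.5% hematocrit final) are added to compound in RPMI-1640/Albumax II medium, grown 72 h at 37C in low oxygen, then lysed with saponin/Triton-X containing SYBR Green and read by fluorescence.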
Starred values were filed as active, the others as inactive; i = inactive; [ ] = dose if it differs, or a comment. The entries come from a sample that favours hits as a whole. Potency means the concentration at half of the fitted maximal effect.

SMILES	Pf Dd2 inh
Cc1ccc(Nc2ccnc(N3CC4CCC(C3)N4CC(F)(F)F)n2)cc1	10µM*
COCCNC(=O)c1ccc(OC2CCN(Cc3ncc[nH]3)CC2)c(Cl)c1	-22.9%
CC1CCCCN1C(=O)Cn1ncc2c3ccccc3n(Cc3ccccc3F)c2c1=O (stereo not given)	12.6µM*
CC(=O)N1CCN(C(=O)C[C@@H]2C[C@@H](C(C)C)[C@H](CNC(=O)Nc3cccc(F)c3)C=C2C)CC1	i
CC(C)C[C@@H]1N[C@H](C(=O)NCC2CC2)Cc2cn(Cc3ccccn3)c3cccc1c23	-23.4%[44.1 µM]
O=C(NCCOc1ccccc1)[C@@H]1C[C@@H](c2ccc(F)cc2)N([S+](=O)([O-])c2cccnc2)C1	-22.0%
COCCN1CCN(C[C@@H]2C=C(C)[C@H](Cc3nnc(-c4cccnc4)o3)C[C@H]2C(C)C)CC1	-16.3%
O=C1CCC2(CCN(C(=O)c3ccccc3)CC2)CN1CC1CCCO1 (stereo not given)	-7.1%
CCN(C(=O)Cn1cnc2onc(-c3ccc(F)cc3)c2c1=O)c1cc(C)ccc1C	10µM*
CN1CCN(C(CNC(=O)C(=O)Nc2ccc(F)cc2)c2cccnc2)CC1 (stereo not given)	-8.2%
Cc1ccc(/C=C/c2onc(C)c2S(=O)(=O)N2CCC(C(=O)Nc3cc(F)ccc3F)CC2)cc1	-0.5%
Fc1ccc(-c2cc(CC3(NCc4ccccc4F)COC3)no2)cc1	-19.5%[44.1 µM]
Cc1cccc(NC(=O)C2CCN(S(=O)(=O)c3c(C)noc3/C=C/c3ccco3)CC2)c1C	-13.4%
CCOC(=O)c1ccc(N2C(=O)c3[nH]nc(-c4ccc(C)cc4)c3C2c2cccc(F)c2)cc1 (stereo not given)	5.01µM*
COc1ccc(-c2cc(N3CCC(NC(=O)c4ccc(Cl)cc4OC)CC3)n[nH]2)cc1	i
CNc1nc2c(s1)C(c1ccc(Cl)cc1)CC(=O)N2 (stereo not given)	-14.0%
CN1C(=O)CC(C(=O)O)C12CCN(Cc1cscn1)CC2 (stereo not given)	1.7%
Cc1c(Cl)cccc1-n1ncc(C(=O)NCCN2CCN(C)CC2)c1C1CCN(C(=O)OC(C)(C)C)CC1	11.2µM*
COc1ccc(N2CCN(C3CCCN(CC4CC4)C3)CC2)cc1 (stereo not given)	4.8%
Cc1nnnn1-c1cccc(C(=O)N2CC[C@@](O)(C3CCOCC3)[C@H](C)C2)c1	12.3%
Cc1cc(C)c(/C=C/c2onc(C)c2S(=O)(=O)N2CCC(C(=O)NCc3ccco3)CC2)c(C)c1	11.2µM*
CC1(C(=O)NCc2ccncc2)CCCc2cnc(NCc3ccccc3)nc21 (stereo not given)	i
COc1ccc2nc(C[C@@H]3C[C@@H](C(C)C)[C@H](CNCc4ccccc4)C=C3C)[nH]c2c1	-15.1%[44.1 µM]
CNC(C)c1c(F)cccc1F (stereo not given)	1.8%[44.1 µM]
O=C(CCn1ccn2nc3c(c2c1=O)CCCC3)Nc1ccc(F)cc1	i
SMILES	Pf Dd2 inh
COc1ccc(Nc2cc(C(=O)NCc3ccccc3)c3ccccc3n2)c(OC)c1	-13.2%
CCCCNC(=O)CCc1c(C)nc2c(c(C)nn2-c2ccccc2)c1C	-22.6%
CN1CC(=O)N(c2ccc(Cl)cc2)Cc2c(NCc3ccc(F)cc3)ncnc21	7.94µM*
Cc1cc(F)ccc1NC(=O)c1cc(-c2ccc[nH]2)n[nH]1	i
O=C1CCC(C(=O)N2CCSCC2)CN1CCc1cccc(F)c1 (stereo not given)	-0.2%
CCc1cccc(NC(=O)CCS(=O)(=O)c2cc(Br)cc3c2N(C(C)=O)CC3)c1	-9.9%
CCc1noc(-c2cn(C3CCN(C(=O)C(C)c4ccccc4)CC3)nn2)n1 (stereo not given)	-1.3%
CC1(C)[C@H](Cc2cc(CN3CCN(c4ccccc4)CC3)on2)C[C@@H]1NC(=O)NCc1ccccc1	-4.7%
CCC(=O)N1CCc2cc(Br)cc(S(=O)(=O)N3CCCC(C(=O)N(C)c4ccc(Br)cc4)C3)c21 (stereo not given)	8.91µM*
COc1ccc(OCc2nc(C)c(CCO)c(=O)n2CC(=O)NCc2cccs2)cc1	-20.9%
O=C(Cc1c[nH]c2ncc(-c3cccnc3)cc12)NC1CC1	i
COC(=O)c1ccc2c(c1)N(Cc1cc(C)ccc1C)C(=O)c1ccccc1S2	i
CN(C)c1ccc(CNC(=O)CCCN2C(=O)CCn3nc(-c4cccn4C)cc32)cc1	-1.7%
CN(CC1CCOC1)S(=O)(=O)Cc1ccccc1Cl (stereo not given)	1.9%[5.79 µM]
CC(C)NC(=O)c1coc(COc2ccc3c(c2)C(c2cccc(F)c2)N(C(=O)C2CC2)CC3)n1 (stereo not given)	-22.9%
O=C(CCS(=O)(=O)c1cc(Br)cc2c1N(C(=O)C1CC1)CC2)Nc1ccc(F)cc1	3.98µM*
Cc1ccc(-n2ncc3c2CCCC3NC(=O)c2cc(C(C)C)no2)cc1C (stereo not given)	-0.9%
O=C(N[C@H]1CCN2C(=O)c3cc(-c4ccsc4)ccc3NC(=O)[C@H]12)C1CCCC1	i
CCCC1(CO)CCCN(Cc2nnc(-c3cccc(F)c3)o2)C1 (stereo not given)	i
CCOc1ccccc1C(=O)NCC(c1cccs1)S(=O)(=O)c1ccc(F)c(C)c1 (stereo not given)	20.2%
N#Cc1ccc(C(=O)NC2CCN(c3cc(-c4ccc(Cl)cc4)[nH]n3)C2)cc1 (stereo not given)	7.94µM*
COC(=O)[C@@H]1Cc2ncn(Cc3ccccc3)c2CN1S(=O)(=O)Cc1ccccc1	11.2µM*
Cc1ccc(-n2nc(C(=O)N3CCN(c4cc(Cl)ccc4C)CC3)c(=O)n(C)c2=O)cc1	10µM*
COc1nc2c(cc1CNC(=O)C1CC1(C)C)C(=O)N(C1CCCC1)C2 (stereo not given)	-16.9%
CCOC(=O)c1cnc2c(ccc3ccccc32)c1Nc1ccc(OC)c(OC)c1	3.55µM*
SMILES	Pf Dd2 inh
O=C(c1ccc2c(c1)N(Cc1ccccc1)C(=O)c1ccccc1S2(=O)=O)N1CCCCCC1	3.98µM*
O=C1NCc2ccccc2CC12CCCN(Cc1ccncc1)C2 (stereo not given)	-20.8%
CCCn1c(C)cnc1CC1CCCN(C(=O)CCOC)C1 (stereo not given)	-12.5%
Cc1cccc(C)c1Nc1c(-c2cccs2)nc2ncccn12	-13.1%
O=C(NC1CCN(c2cc(C(F)(F)F)ncn2)CC1)c1ccc(F)cc1Cl	-13.7%
CO[C@H]1COCCN(C(=O)c2cccnc2)C1	24.4%[44.1 µM]
Cc1cc(C(=O)NC2CC(C)(C)Cc3nc(N4CCOCC4)ncc32)nn1C (stereo not given)	-11.6%
COc1ccccc1-c1[nH]nc2ncc(C(=O)N3CCNC(=O)C3)nc12	-14.7%[44.1 µM]
Cc1ccc(CNC(=O)N2CCCC(Cc3nncn3-c3ccccc3)C2)cc1 (stereo not given)	2.3%
CCOC(=O)c1cc(-c2ccc(C)cc2)n(CCC(=O)NCc2ccccc2)c1C	8.91µM*
CC1(C)[C@H](Cc2cc(CO)on2)C[C@@H]1NC(=O)C1CCC1	1.2%[44.1 µM]
Cc1ccc(NC(=O)Nc2ccccc2)c(=O)n1CC(=O)N1CCN(c2ccccc2)CC1	i
O=C(NC1CCN(c2cc(-c3cccs3)[nH]n2)C1)c1ccc2[nH]ccc2c1 (stereo not given)	i
CCC(=O)N1CCc2c(C(=O)O)cccc21	-11.7%
